This is an account of results in the supplement of paper PMC6555819.

One assay deals with VDR:RXRa (NR concentration 270 nM, RXRa partner concentration 90 nM). As to the kind of experiment: PBM binding z-score (relative to random genomic background probes); higher = stronger binding; sequences stand for … in GC…GCGATTGACAGCGTAGAATGAAGG
The procedure, abridged:
(§1)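 Ligand-free nuclear receptor dimers were bound for 1 h to custom Agilent 4×180K protein-binding microarrays. Detection used antibodies against each partner (one per run). Binding z-scores rest on regression-normalized fluorescence, with random background probes as the reference.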
For CAAACTAGGTCACCGTAAGGTCAAAGTCCGCATG, the PBM binding z-score was 6.28.
Consider CGTCCAAGGTCAATGTTAGGTCAGTGAAAGCATT, for which the PBM binding z-score worked out at 4.92.
Same read-out and setting: then TCGAGTAGGTTACGGGGTCATTCAGGGATGAAGA, with 6.34; and CCGAGTAGGTTACGAGGCGGCATTCAGTGCGAAT, with -0.141.

The test system of a further assay is VDR homodimer (NR concentration 270 nM). The description is as above. The essentials:
as §1
Regarding CTATGTAGGTTAAGCGGGTCATTCAGTTTGAAAG, the PBM binding z-score is 3.14.
Still for that read-out and setting: the result for TAGCCTCGGTCATTCAGGGGCCAGTATAGAAAGC reads -0.088; that for AGTCAAAGTTCTTCTAGGTAACGTAAGATATGCT, 0.746.
As to CTCGAAAGGTCGAGCTCAGGTGAGTATACCAAAC, the PBM binding z-score was 0.31.
Still for that read-out and setting: the result for CAAACTAGGTCACCGTAAGGTCAAAGTCCGCATG reads 4.19; that for CGTCCAAGGTCAATGTTAGGTCAGTGAAAGCATT, 2.78; that for CCGAGTAGGTTACGAGGGGGAATTCAGTGCGAAT, 0.419.
On the same count and under the same terms, the result for CCGACGGGGGCAGAAAGGTTACCATACCATCCGG reads 2.21; that for CGTCAAAGTTCAAGGTAAAGTAACAGAAAGCAGC, 2.89; that for CCTACTGGGCCATTCAGAGGTCATCGATCATATG, 3.03.
With CGTCGAAGGTCAATGCTAGGTCAGTGAAAGCATT, the PBM binding z-score turned out to be 1.91.
The same measure, in the same setting: the result for CCGAGTAGGTTACGAGGGGGCATTCATTGCGAAT reads 2.02.
CAAAGTAGGTCACCGGAAGGTCAAAGTCCGCATG: the PBM binding z-score amounted to 3.66.
The same measure, in the same setting: the result for TCGAGTAGGTTACGGGGTCATTCAGGGATGAAGA reads 5.89.
The same measure, in the same setting: the result for CGAACTATGTCACCAGGACAGTGAAGAGGTTGGA reads 0.455.
On the same count and under the same terms, then CTATCTAGGTTAAGGGGGTCATTCAGTTTGAAAG, with 7.21; and TTACCAAGGTGAAAGGTCGTTGAGGCACGCCTTG, with 1.32; and TCGAGTAGGTTATGGGGGCATTCAGGGATGAAGA, with 2.57.
For CGAACTAGGTCACCAGGACAATGAAGAGGTTGGA, the PBM binding z-score was determined as 0.459.
Still for that read-out and setting: the result for CGAACTAGGTCACCAGGACACTGAAGAGGTTGGA reads 0.607.
CGGACTGGGGCAAAGGTTACCATACTCAGTACGA registered a PBM binding z-score of 0.18.
Regarding TCGAGTAGGGTACGGGGGCATTCAGGGATGAAGA, the PBM binding z-score stood at 3.8.
The same measure, in the same setting: then CCTAGTTGGTCAAGGTAACACACGCTATAGGTAC, with 0.864; and CGAACTAGGACAAAGGACAGTGAAAGGCGACGTA, with -0.415.
CGAACTACGTCACCAGGACAGTGAAGAGGTTGGA displayed a PBM binding z-score of 0.0213.
On the same count and under the same terms, then CCTACTGGGCCATTAAGAGGTCATTGATCATATG, with 2.79; and ATATGTAGGTTAGCGGGGGTCATTCAGACTAGGC, with 5.45; and CCGAGTAGGTTACGAGGGGGCGTTCAGTGCGAAT, with 2.88.
On the same count and under the same terms, the result for CCGAGTAGGTTACGAGGCGGCATTCAGTGCGAAT reads -0.284.
The same measure, in the same setting: then ATCTCTAGGTAAAGTTCAGCGAAAGATCGATAGA, with 1.66; and CTCGAAAGGTCGTGCTTAGGTGAGTATACCAAAC, with 1.05; and TCTCGGAGGACACGAAAGGGCAGAGCTCGACATC, with -0.17.
As for CTATGTAGGTTAAGGGGGTCATTGAGTTTGAAAG, the PBM binding z-score is 7.05.
Sequence TATACTGGGTCAAAGGCCAGAGTACGAATGTCGA came in with a PBM binding z-score of 1.37.
On the same count and under the same terms, then CCCAGTAGGTTACGAGGGGGCATTCAGTGCGAAT, with 3.62.
Same read-out and setting: then ATCTCTAGGTTAAAGTTCAGTGAATCCCGAGGAT, with 3.12; and CGAACTAGGTCACCAGGACAGTGAGGAGGTTGGA, with 0.667.
On the same count and under the same terms, the result for ATGTGTAGGTTAGGGTCATTCAGAAAGTAGGGAA reads 4.18; that for CGATCTAGGTCAAAGGACAGTGAAAGGCGACGTA, 0.297.
